From PubChem BioAssay (NCATS)
Where “and” joins values, the source holds several entries; their conditions need not be identical. Equal values may be shown once. Inconclusive results are not listed. Calls of active or inactive are those of the source. The call rests on the fitted dose curve; in most records, active means well fitted curve in the direction sought with a large enough effect; inconclusive means small, poorly fitted or top-dose-only effect, or another doubt; inactive means no such curve, though single readings can be large; an effect the other way counts as inactive or inconclusive.

Key:
[1] = test system: HaCat; test: Cytotoxic Profiling of Annotated Libraries Using Quantitative High-Throughput Screening (AID 1296008); conditions: Five cell lines viability, CellTiter-Glo ATP luminescence, 48-72 h; max response: active compounds read low; further: nearly all actives have a fitted effect of over 60% in size; further: potency means the concentration at half of the fitted maximal effect; on max response: on the % scale 0 is the no-effect control and ±100 the full control effect
Method in brief: (§1)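 Cells exposed to compounds for 48 or 72 hr at 37 degrees Celsius. Viability read as ATP-coupled luminescence with CellTiter-Glo after 10 min at room temperature.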

[2] = test system: KB-3-1; test: as above; conditions: Five cell lines viability, CellTiter-Glo ATP luminescence, 48-72 h; max response: active compounds read low
Method in brief: as §1

[3] = test system: NIH3T3; test: as above; conditions: Five cell lines viability, CellTiter-Glo ATP luminescence, 48-72 h; max response: active compounds read low
Method in brief: as §1

[4] = test system: HACAT; test: qHTS assay to identify novel small-molecules to repurpose for Merkel cell carcinoma treatment (AID 1296009); conditions: MCC and control cell lines, CellTiter-Glo viability, 72 h; at 44.8 µM (top of the series) unless noted; further: nearly all actives have a fitted effect of over 60% in size; further: potency means the concentration at half of the fitted maximal effect
Method in brief: (§2)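 Cells were treated for 72 hr at 37 degree celsius with compounds in 8- or 11-point dose response. Viability was read by CellTiter-Glo luminescence, normalized to no-cell (cytotoxicity) and DMSO controls.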

[5] = test system: MCC-13; test: as above; conditions: MCC and control cell lines, CellTiter-Glo viability, 72 h; series mostly up to 46 µM
Method in brief: as §2

[6] = test system: MKL-1; test: as above; conditions: MCC and control cell lines, CellTiter-Glo viability, 72 h; series mostly up to 46 µM
Method in brief: as §2

[7] = test system: UISO; test: as above; conditions: MCC and control cell lines, CellTiter-Glo viability, 72 h; series mostly up to 46 µM
Method in brief: as §2

[8] = test system: WaGa; test: as above; conditions: MCC and control cell lines, CellTiter-Glo viability, 72 h; series mostly up to 46 µM
Method in brief: as §2

[9] = test system: MCC-26; test: as above; conditions: MCC and control cell lines, CellTiter-Glo viability, 72 h; series mostly up to 46 µM
Method in brief: as §2

[10] = test system: MKL-2; test: as above; conditions: MCC and control cell lines, CellTiter-Glo viability, 72 h; series mostly up to 46 µM
Method in brief: as §2

[11] = test system: HEK293; test: Cytotoxic Profiling of Annotated Libraries Using Quantitative High-Throughput Screening (AID 1296008); conditions: Five cell lines viability, CellTiter-Glo ATP luminescence, 48-72 h; max response: active compounds read low; further: nearly all actives have a fitted effect of over 60% in size; further: potency means the concentration at half of the fitted maximal effect; on max response: on the % scale 0 is the no-effect control and ±100 the full control effect
Method in brief: as §1

[12] = test system: NIH3T3; test: qHTS assay to identify novel small-molecules to repurpose for Merkel cell carcinoma treatment (AID 1296009); conditions: MCC and control cell lines, CellTiter-Glo viability, 72 h; at 44.8 µM (top of the series) unless noted; further: nearly all actives have a fitted effect of over 60% in size; further: potency means the concentration at half of the fitted maximal effect
Method in brief: as §2

[13] = test system: TAB165; test: qHTS profiling for inhibitors of Plasmodium falciparum proliferation (AID 504749); further: nearly all actives have a fitted effect of over 60% in size; further: potency means the concentration at half of the fitted maximal effect; conditions: P. falciparum in erythrocytes, SYBR Green DNA, 72 h; series mostly up to 28.7 µM
Method in brief: (§3)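 P. falciparum-infected erythrocytes (0.3% parasitemia, 2.5% hematocrit) incubated with compound 72 h at 37 C, 5% CO2. Parasite DNA detected by SYBR Green after lysis, overnight at room temperature; normalised to 0.29 uM artemisinin and DMSO.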

[14] = test system: W2; test: as above; conditions: P. falciparum in erythrocytes, SYBR Green DNA, 72 h; series mostly up to 28.7 µM
Method in brief: as §3

[15] = test system: C33A; test: Primary qHTS to identify gynecologic anti-cancer compounds using libraries of approved drugs and bioactive compounds (AID 1345084); conditions: Gynecologic cancer cell panel viability, ATPlite luminescence, 48 h; series mostly up to 57.5 µM; further: on the % scale 0 is the no-effect control and ±100 the full control effect; nearly all actives have a fitted effect of over 55% in size
Method in brief: (§4)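 Cells, 1,000 per well, plated 16 h, then exposed 48 h at 37 C to compounds. Viability by ATPlite luminescence after 15 min at room temperature.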

[16] = test system: CAOV3; test: as above; conditions: Gynecologic cancer cell panel viability, ATPlite luminescence, 48 h; series mostly up to 57.5 µM
Method in brief: as §4

[17] = test system: CASKI; test: as above; conditions: Gynecologic cancer cell panel viability, ATPlite luminescence, 48 h; series mostly up to 57.5 µM
Method in brief: as §4

[18] = test system: Es-2; test: as above; conditions: Gynecologic cancer cell panel viability, ATPlite luminescence, 48 h; series mostly up to 57.5 µM
Method in brief: as §4

CC(C)(C)OC(=O)CN(Cc1ccc(Cl)cc1)Cc1ccc([N+](=O)[O-])s1
inactive: outcome [1] | max response [2] 0.3% | max response [3] 1.62% | outcome [4] | Potency [5] | Potency [6] | Potency [7] | Potency [8]

Cc1ccc(NC(=O)c2cccc(C(C)(C)C#N)c2)cc1Nc1ccc2ncn(C)c(=O)c2c1
inactive: Potency [9] | Potency [6] | Potency [10] | Potency [8]
active: Potency [1] 13.2 µM | Potency [3] 16.6 µM

CNC(=O)c1ccc(N2C(=S)N(c3ccc(C#N)c(C(F)(F)F)c3)C(=O)C2(C)C)cc1F
inactive: max response [11] -4.81% | max response [2] 8.38% | max response [3] -6.26% | outcome [4] | Potency [5] | Potency [9] | Potency [6] | Potency [10] | Potency [7] | Potency [8]

Fc1ccc(Cl)cc1-c1nc(Nc2ccncc2)c2nccnc2n1
inactive: outcome [1] | max response [2] 2.67% | max response [3] -15.4% | outcome [4] | Potency [5] | Potency [9] | Potency [6] | Potency [10] | Potency [7] | Potency [8]

OCCC#Cc1nc(-c2ccc(F)cc2)c(-c2ccncc2)n1CCCc1ccccc1
inactive: max response [1] 4.71% | max response [2] 6.14% | outcome [3] | Potency [5] | Potency [9] | Potency [6] | outcome [12] | Potency [7]

CC(C)C[C@H](NC(=O)[C@@H](O)[C@H](N)Cc1ccccc1)C(=O)O
active: Potency [13] 5.01 µM | Potency [14] 1.69 µM
inactive: Potency [5] | Potency [9] | Potency [6] | Potency [8]

CCCS(=O)(=O)Nc1ccc(F)c(C(=O)c2c[nH]c3ncc(-c4ccc(Cl)cc4)cc23)c1F
inactive: max response [11] -5.51% | max response [2] 4.09% | Potency [5] | Potency [9] | Potency [6] | Potency [10] | Potency [7] | Potency [8] | Potency [15] | Potency [16] | Potency [17]

NC(=O)C1CCCc2c1[nH]c1ccc(Cl)cc21 (configuration not stated)
inactive: max response [1] -10.7% | max response [2] 2.38% | max response [3] -12.4% | Potency [5] | Potency [9] | Potency [6] | Potency [10] | Potency [7] | Potency [8]
active: Potency [11] 5.9 µM

CCOc1cc(N2CCC(O)CC2)ccc1Nc1ncc2c(n1)N(C)c1ccccc1C(=O)N2C
active: Potency [6] 3.32 µM | Potency [10] 2.64 µM | Potency [7] 11.8 µM | Potency [8] 3.72 µM

COCCNCCCn1c(C(=O)CF)c(-c2ccc(C)cc2)c2c(N)ncnc21
inactive: max response [1] -0.681% | max response [2] -1.17% | Potency [5] | Potency [9] | Potency [6] | Potency [10] | Potency [7] | Potency [8]

CCOC(=O)C1=C[C@@]2(CC)CCCN3CCc4c(n1c1ccccc41)[C@H]32
active: Potency [14] 4.78 µM

Cc1cccc(-c2nn(C(=S)Nc3ccccc3)cc2-c2ccnc3ccccc23)n1
inactive: max response [2] -23.5% | Potency [5] | Potency [6] | Potency [10] | Potency [7]

Oc1ccc(C2CNCCc3c2cc(O)c(O)c3Cl)cc1 (configuration not stated)
inactive: Potency [13] | Potency [15] | Potency [17] | Potency [18]

CCn1cc(C(=O)O)c(=O)c2cc(F)c(N3CCNC(C)C3)c(F)c21 (configuration not stated)
inactive: outcome [4] | Potency [5] | Potency [6] | Potency [10] | outcome [12] | Potency [7] | Potency [8] | Potency [15] | Potency [16] | Potency [17] | Potency [18]

Cc1cccc(-c2[nH]c(C(C)(C)C)nc2-c2ccc3nccnc3c2)n1
active: Potency [11] 3.72 µM | Potency [2] 14.8 µM | Potency [6] 2.64 µM | Potency [7] 2.96 µM | Potency [8] 2.64 µM
inactive: outcome [1] | outcome [4] | Potency [5]

CCOC(=O)N1CCC(=C2c3ccc(Cl)cc3CCc3cccnc32)CC1
active: Potency [13] 2.51 µM | Potency [14] 8.49 µM | Potency [11] 18.7 µM and 18.8 µM
inactive: max response [1] -16.9% and -8.21% | outcome [2] | max response [3] -21% and -12% | Potency [5] | Potency [9] | Potency [6] | Potency [10] | Potency [7] | Potency [15] | Potency [16] | Potency [17]

Nc1nc2c(ncn2COCCO)c(=O)[nH]1
inactive: Potency [13] | Potency [14] | Potency [15] | Potency [16] | Potency [18]

CCC(C)(C)C(=O)O[C@H]1C[C@@H](C)C=C2C=C[C@H](C)[C@H](CC[C@@H]3C[C@@H](O)CC(=O)O3)[C@H]21
inactive: Potency [15] | Potency [16] | Potency [17]
